Consider 40 compounds from PubChem BioAssay (NCI).

Molecules are shown by their SMILES. The panel holds about 83,000 compounds, 20% with a hit somewhere; the sample as a whole holds those more often.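 48-hour exposure, single concentration, 96-well plates; percent growth endpoint where 0 means no net growth. Active: below 10.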 A number with no mark means an inactive call. Activity calls are given as the source filed them.

The test system of this experiment is HL-60(TB) leukemia. The experiment in a line: NCI-60 one-dose screen, 48 h (100 = growth as untreated, 0 = no growth, -100 = all killed). The note with it: 10 µM unless noted.
With `C=C(C)[C@@H]1CC[C@]2(C(=O)O)CC[C@]3(C)[C@H](CC[C@@H]4[C@@]5(C)C[C@@H](CC#Cc6ccccc6)C(=O)C(C)(C)[C@@H]5CC[C@]43C)[C@@H]12`, the growth is 3.03% (active).

For `O=C1NCN(c2ccccc2)C12CCN(CCCC(c1ccc(F)cc1)c1ccc(F)cc1)CC2`, the growth was 32.6%.

For the compound `COc1cc(-c2[nH]ncc2Nc2ccc(Cl)cc2)cc(OC)c1OC`, the growth is 42.3%.

`CN1C(=O)C(C2=NNC(c3ccccc3C(=O)O)C2)C(=O)N(C)C1=O` (stereo not given): the growth is 95.5%.

Take `CCOC(=O)c1c(C)nc2c(c1N)C(=O)C(=O)N2Cc1ccc(OC)cc1`: the growth was 46.6%.

`Cn1cc(-c2ccc3cc(-c4ccc(CC(=O)Nc5cc(C(C)(C)C)nn5C)cc4)cnc3c2)cn1`: the growth was 25.2%.

For `COc1ccc(C2CC(c3ccccc3)=NN2c2nc(C)c(C(C)=O)s2)cc1` (stereo not given), the growth was 101%.

Consider `Cc1ccc(/C=C/C(=O)c2ccc(-n3cc(CN4CCN(c5cc6c(cc5F)c(=O)c(C(=O)O)cn6C5CC5)CC4)nn3)cc2)cc1`, for which the growth is 98.8%.

Regarding `Cc1nn(-c2ccccc2)c2c1oc(=O)c1cc(Cl)ccc12`, the growth was 84.3%.

As to `CCc1ccccc1C(=O)N(CC)CC`, the growth was 95.1%.

For `Cc1cc(C)c(O)c(CNCCCCCCNCc2cc(C)cc(C)c2O)c1`, the growth is -43% (active).

Regarding `CCCCn1c(=O)[nH]c2c(c1=O)C(c1ccc(Cl)cc1)c1c([nH]c(=O)n(CCCC)c1=O)N2`, the growth is 99.2%.

With `CC(=O)n1c2ccccc2c2ccccc21`, the growth was 104%.

For the compound `C#CCN=C[C@]12CC[C@@H](C(=C)C)[C@@H]1[C@H]1CC[C@@H]3[C@@]4(C)CCC(=O)C(C)(C)[C@@H]4CC[C@@]3(C)[C@]1(C)CC2`, the growth is -14.3% (active).

Regarding `O=C1/C(=C\c2cccnc2)SC(=S)N1CCc1ccc(O)cc1`, the growth is 18%.

For the compound `CC/C=C\C[C@H](O)C/C=C1/C(=O)C(Cl)=C[C@@H]1C/C=C\CCCC(=O)OC`, the growth is -2.33% (active).

For `OCC1OC(OC2C(O)C(CO)OC2(CO)OC2OC(CO)C(O)C(O)C2O)C(O)C(O)C1O` (stereo not given), the growth is 129%.

On to `COC(=O)[C@]12CC[C@@H](C)[C@H](C)[C@@H]1C1=CC[C@@H]3[C@@]4(C)C[C@@H](OC(C)=O)[C@H](OC(C)=O)[C@@](C)(COC(C)=O)[C@@H]4[C@H](O)C[C@@]3(C)[C@]1(C)CC2`, for which the growth was -10.2% (active).

As for `N=C(N)c1ccc(-c2ccc(-c3ccc(Cl)cc3Cl)s2)cc1`, the growth was -45.1% (active).

Turning to `Cc1ccc(S(=O)(=O)NCCNc2nccc(-c3c(-c4cccc(N)c4)nc4sccn34)n2)cc1`, the growth is 110%.

Regarding `Cc1cccc(Cl)c1NC(=O)c1cnc(Nc2cc(N3CCOCC3)cc(N3CCOCC3)c2)s1`, the growth was 45.3%.

For the compound `COc1ccc(CC(C)=C(c2ccc(OCCN3CCCCCC3)cc2)c2ccc(OCCN3CCCCCC3)cc2)cc1`, the growth was -59.8% (active).

On to `CCCCNC(=O)Oc1ccc(/C(=C(\C)c2ccc(Cl)cc2)c2ccc(OCCN3CCCCC3)cc2)cc1`, for which the growth is 64.9%.

Regarding `O=C(/C=C1\C(=O)N(Cc2ccc([N+](=O)[O-])cc2)c2ccccc21)c1ccc(OCCN2CCCCC2)cc1`, the growth was -50.6% (active).

`C=C[C@@H]1C[C@@H]2Cc3ccccc3N1O2`: the growth is -12.8% (active).

`CCCCCC(CCCCC)C(=O)O`: the growth is 90.4%.

In the case of `C=CN(C(=O)N1CCN(c2cc3c(cc2F)c(=O)c(C(=O)O)cn3C2CC2)CC1)c1nc(-c2ccc(OC)cc2)cs1`, the growth was -22.9% (active).

Consider `COc1ccc2nc3cc(Cl)ccc3c(NC(=O)CSc3ccc(Cl)cc3)c2c1`, for which the growth was -50.7% (active).

Take `COC(=O)c1ccc2nc(-c3cc4ccccc4n3C)n(CCCCOc3cc4c(cc3OC)C(=O)N3CCC[C@H]3C=N4)c2c1`: the growth was -36.2% (active).

In the case of `COc1cnc2c(c1)C(=O)c1c-2n(CCCNC2=NCCS2)c(=O)c2cc([N+](=O)[O-])ccc12`, the growth is -58.7% (active).

Regarding `CCN(CC)CCN1C(=O)c2c(c(C)c3c(oc4ccc(OC)cc43)c2C)C1=O`, the growth is 93.3%.

Consider `CCN(CC)c1ccc(/C=N/NC(=O)c2ccc(S(C)(=O)=O)cc2)c(O)c1`, for which the growth is -18.5% (active).

For the compound `COc1ccc2nc(-c3ccc(Cl)cc3)cc(-c3nnc(SC/C(=N/O)c4ccccc4)o3)c2c1`, the growth is 82%.

In the case of `CC[n+]1c(/C=C/C=C2\N(C)c3ccccc3C2(C)C)sc2ccccc21`, the growth was -30.3% (active).

In the case of `COc1ccc(Nc2nccc(N3CCN(c4c5ccc(Cl)cc5nc5ccc(OC)cc45)CC3)n2)cc1`, the growth was 15.4%.

Take `NC(=S)N/N=C/C(=O)O`: the growth was 87.8%.

For `NC(=O)c1ccc(-c2c3ccccc3cc3c2ccc2ccccc23)cc1`, the growth was 15.6%.

Regarding `O=C1/C(=C/c2cccc(OCc3ccccc3)c2)Oc2cc(OCCN3CCCCC3)ccc21`, the growth is 67%.

Turning to `S=C1NC2(c3ccccc3)CCC(=S)N2c2ccccc21` (stereo not given), the growth was 104%.

For `Cc1ccc(C(CC(=O)O)c2c(C)[nH][nH]c2=O)cc1` (stereo not given), the growth was 98.8%.
